Experimental data published in PubChem BioAssay AID1159580 (chemical genetic matrix, 2015).
The campaign covered roughly 5,500 compounds. About 2,000 (36%) were called active. Not shown: some 18% with an inconclusive outcome. No stated cut-off is given here; in the data, active means normalized growth mostly below about 0.91 (no sharp cut-off); inconclusive means no clear call, values can overlap the other calls; inactive means mostly above about 0.92. The list shows a part of the results.

Test: chemical genetic growth profiling, strain panel (AID 1159580);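 further: tested at 20 µM; growth read once vehicle control cultures reached saturation at 30 °C; 1 = growth at the plate median or of vehicle wells; lower values mean less growth of the strain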
Conditions: growth OD
[1] = S. cerevisiae deletion strains, locus YAL013W, strain DEP1, active compounds read low
[2] = S. cerevisiae deletion strains, locus YGR078C, strain PAC10, active compounds read low
[3] = S. cerevisiae deletion strains, locus YNL128W, strain TEP1, active compounds read low
[4] = S. cerevisiae deletion strains, locus YHR030C, strain SLT2, active compounds read low
[5] = S. cerevisiae deletion strains, locus YBR229C, strain ROT2, active compounds read low
[6] = S. cerevisiae deletion strains, locus YCL061C, strain MRC1, active compounds read low
[7] = S. cerevisiae deletion strains, locus YDL101C, strain DUN1, active compounds read low
[8] = S. cerevisiae deletion strains, locus YDR150W, strain NUM1, active compounds read low
[9] = S. cerevisiae deletion strains, locus YEL061C, strain CIN8, active compounds read low
[10] = S. cerevisiae deletion strains, locus YHR087W, strain rtc3, active compounds read low
[11] = S. cerevisiae deletion strains, locus YJR043C, strain POL32, active compounds read low
[12] = S. cerevisiae deletion strains, locus YKL190W, strain CNB1, active compounds read low
[13] = S. cerevisiae deletion strains, locus YLR039C, strain RIC1, active compounds read low
[14] = S. cerevisiae deletion strains, locus YLR058C, strain SHM2 (second series), active compounds read low
[15] = S. cerevisiae deletion strains, locus YLR085C, strain ARP6, active compounds read low
[16] = S. cerevisiae deletion strains, locus YLR262C, strain YPT6, active compounds read low
[17] = S. cerevisiae deletion strains, locus YML094W, strain GIM5, active compounds read low
[18] = S. cerevisiae deletion strains, locus YMR219W, strain ESC1, active compounds read low
[19] = S. cerevisiae deletion strains, locus YMR263W, strain SAP30, active compounds read low
[20] = S. cerevisiae deletion strains, locus YNL298W, strain CLA4 (second series), active compounds read low
[21] = S. cerevisiae deletion strains, locus YNL322C, strain KRE1, active compounds read low
[22] = S. cerevisiae deletion strains, locus YNR030W, strain Alg12, active compounds read low
[23] = S. cerevisiae deletion strains, locus YPL055C, strain LGE1, active compounds read low
[24] = S. cerevisiae deletion strains, locus YPL241C, strain CIN2, active compounds read low
[25] = S. cerevisiae deletion strains, locus YPR135W, strain CTF4, active compounds read low

Measured: normalized growth

CSc1ccc(C(=O)c2[nH]c(=O)[nH]c2C)cc1
inactive: [1] 0.943 | S. cerevisiae deletion strains, locus YAL040C, strain CLN3, active compounds read low 1.06 | S. cerevisiae deletion strains, locus YCL061C, strain MRC1 (second series), active compounds read low 0.991 | S. cerevisiae deletion strains, locus YDR363W, strain ESC2, active compounds read low 0.934 | S. cerevisiae deletion strains, locus YER002W, strain NOP16, active compounds read low 0.978 | [2] 1 | S. cerevisiae deletion strains, locus YMR307W, strain GAS1, active compounds read low 1.01 | [3] 0.981 | S. cerevisiae deletion strains, locus YNL175C, strain NOP13, active compounds read low 0.985 | S. cerevisiae deletion strains, locus YNL197C, strain WHI3, active compounds read low 0.994 | S. cerevisiae deletion strains, locus YNL224C, strain SQS1, active compounds read low 0.994 | S. cerevisiae deletion strains, locus YOR083W, strain WHI5 (second series), active compounds read low 0.96

CC[C@@H]1OC(=O)C[C@@H](O)[C@H](C)[C@@H](O[C@@H]2O[C@H](C)[C@@H](O)[C@H](N(C)C)[C@H]2O)[C@@H](CCN2C[C@H](C)C[C@H](C)C2)C[C@@H](C)C(=O)/C=C/C(C)=C\[C@@H]1CO[C@@H]1O[C@H](C)[C@@H](O)[C@@H](OC)[C@H]1OC
inactive: S. cerevisiae deletion strains, locus YAL021C, strain ccr4, active compounds read low 1 | S. cerevisiae deletion strains, locus YAL026C, strain drs2, active compounds read low 0.994 | S. cerevisiae deletion strains, locus YAL030W, strain snc1, active compounds read low 0.996 | S. cerevisiae deletion strains, locus YBL061C, strain skt5, active compounds read low 0.99 | S. cerevisiae deletion strains, locus YBR009C, strain hhf1, active compounds read low 1 | S. cerevisiae deletion strains, locus YBR023C, strain chs3, active compounds read low 0.997 | S. cerevisiae deletion strains, locus YBR171W, strain sec66, active compounds read low 1.01 | S. cerevisiae deletion strains, locus YBR231C, strain swc5, active compounds read low 0.986 | S. cerevisiae deletion strains, locus YBR279W, strain paf1, active compounds read low 0.982 | S. cerevisiae deletion strains, locus YCL011C, strain gbp2, active compounds read low 0.971 | S. cerevisiae deletion strains, locus YCL016C, strain dcc1, active compounds read low 0.967 | S. cerevisiae deletion strains, locus YCL069W, strain vba3, active compounds read low 1.02 | S. cerevisiae deletion strains, locus YCR088W, strain abp1, active compounds read low 1.01 | S. cerevisiae deletion strains, locus YDL005C, strain med2, active compounds read low 0.994 | S. cerevisiae deletion strains, locus YDL040C, strain nat1, active compounds read low 0.996 | S. cerevisiae deletion strains, locus YDR001C, strain nth1, active compounds read low 1.01 | S. cerevisiae deletion strains, locus YDR069C, strain doa4, active compounds read low 0.992 | S. cerevisiae deletion strains, locus YDR137W, strain rgp1, active compounds read low 1 | S. cerevisiae deletion strains, locus YDR159W, strain sac3, active compounds read low 0.931 | S. cerevisiae deletion strains, locus YDR195W, strain ref2 0.972 | S. cerevisiae deletion strains, locus YDR297W, strain sur2, active compounds read low 1.01 | S. cerevisiae deletion strains, locus YDR334W, strain swr1, active compounds read low 0.995 | S. cerevisiae deletion strains, locus YDR335W, strain msn5, active compounds read low 1.01 | S. cerevisiae deletion strains, locus YDR392W, strain spt3, active compounds read low 0.887 | S. cerevisiae deletion strains, locus YEL003W, strain gim4, active compounds read low 1.01 | S. cerevisiae deletion strains, locus YEL037C, strain rad23, active compounds read low 1.01 | S. cerevisiae deletion strains, locus YEL061C, strain CIN8 (second series), active compounds read low 1.01 | S. cerevisiae deletion strains, locus YER015W, strain faa2, active compounds read low 1 | S. cerevisiae deletion strains, locus YER016W, strain bim1, active compounds read low 0.993 | S. cerevisiae deletion strains, locus YER111C, strain swi4, active compounds read low 1 | S. cerevisiae deletion strains, locus YER155C, strain BEM2 (second series), active compounds read low 1 | S. cerevisiae deletion strains, locus YFR010W, strain ubp6, active compounds read low 1 | S. cerevisiae deletion strains, locus YGL167C, strain pmr1, active compounds read low 1 | S. cerevisiae deletion strains, locus YGL173C, strain kem1, active compounds read low 0.981 | S. cerevisiae deletion strains, locus YGL227W, strain vid30, active compounds read low 0.987 | S. cerevisiae deletion strains, locus YGL240W, strain doc1, active compounds read low 0.975 | S. cerevisiae deletion strains, locus YGL253W, strain hxk2, active compounds read low 1.01 | S. cerevisiae deletion strains, locus YHR013C, strain ard1, active compounds read low 0.955 | S. cerevisiae deletion strains, locus YHR027C, strain rpn1, active compounds read low 1 | [4] 0.978 | S. cerevisiae deletion strains, locus YHR079C, strain IRE1, active compounds read low 0.971 | S. cerevisiae deletion strains, locus YHR142W, strain chs7, active compounds read low 0.983 | S. cerevisiae deletion strains, locus YJL092W, strain hpr5, active compounds read low 1.01 | S. cerevisiae deletion strains, locus YJL095W, strain BCK1 (second series), active compounds read low 0.996 | S. cerevisiae deletion strains, locus YJL095W, strain BCK1, active compounds read low 0.974 | S. cerevisiae deletion strains, locus YJL115W, strain asf1, active compounds read low 1.01 | S. cerevisiae deletion strains, locus YJL129C, strain trk1, active compounds read low 1 | S. cerevisiae deletion strains, locus YJL154C, strain vps35, active compounds read low 1.02 | S. cerevisiae deletion strains, locus YJL164C, strain tpk1, active compounds read low 1.03 | S. cerevisiae deletion strains, locus YJL166W, strain qcr8, active compounds read low 1.02 | S. cerevisiae deletion strains, locus YJR066W, strain TOR1, active compounds read low 0.939 | S. cerevisiae deletion strains, locus YKL160W, strain elf1, active compounds read low 0.974 | S. cerevisiae deletion strains, locus YKR026C, strain gcn3, active compounds read low 0.997 | S. cerevisiae deletion strains, locus YKR091W, strain srl3, active compounds read low 1 | S. cerevisiae deletion strains, locus YLL001W, strain dnm1, active compounds read low 1 | S. cerevisiae deletion strains, locus YLL026W, active compounds read low 0.993 | S. cerevisiae deletion strains, locus YLL041C, strain sdh2, active compounds read low 1.01 | S. cerevisiae deletion strains, locus YLR027C, strain aat2, active compounds read low 0.994 | S. cerevisiae deletion strains, locus YLR113W, strain HOG1, active compounds read low 1 | S. cerevisiae deletion strains, locus YLR221C, strain rsa3, active compounds read low 0.99 | S. cerevisiae deletion strains, locus YLR258W, strain gsy2, active compounds read low 0.992 | S. cerevisiae deletion strains, locus YLR262C, strain YPT6 (second series), active compounds read low 1.03 | S. cerevisiae deletion strains, locus YLR320W, strain mms22, active compounds read low 0.981 | S. cerevisiae deletion strains, locus YLR342W, strain FKS1, active compounds read low 0.984 | S. cerevisiae deletion strains, locus YLR357W, strain rsc2, active compounds read low 0.987 | S. cerevisiae deletion strains, locus YLR370C, strain arc18, active compounds read low 0.99 | S. cerevisiae deletion strains, locus YLR384C, strain iki3, active compounds read low 0.981 | S. cerevisiae deletion strains, locus YML120C, strain ndi1, active compounds read low 1.01 | S. cerevisiae deletion strains, locus YMR058W, strain fet3, active compounds read low 1 | S. cerevisiae deletion strains, locus YMR125W, strain sto1, active compounds read low 0.996 | S. cerevisiae deletion strains, locus YMR129W, active compounds read low 1 | S. cerevisiae deletion strains, locus YMR205C, strain PFK2, active compounds read low 1.01 | S. cerevisiae deletion strains, locus YMR231W, strain pep5, active compounds read low 1 | S. cerevisiae deletion strains, locus YNL071W, strain lat1, active compounds read low 1.02 | S. cerevisiae deletion strains, locus YNL183C, strain NPR1, active compounds read low 0.955 | S. cerevisiae deletion strains, locus YNL209W, strain ssb2, active compounds read low 1 | S. cerevisiae deletion strains, locus YNL248C, strain rpa49, active compounds read low 1 | S. cerevisiae deletion strains, locus YNL322C, strain KRE1 (second series), active compounds read low 0.997 | S. cerevisiae deletion strains, locus YNR049C, strain mso1, active compounds read low 1 | S. cerevisiae deletion strains, locus YOR001W, strain rrp6, active compounds read low 0.994 | S. cerevisiae deletion strains, locus YOR070C, strain gyp1, active compounds read low 0.999 | S. cerevisiae deletion strains, locus YOR080W, strain dia2, active compounds read low 1.01 | S. cerevisiae deletion strains, locus YOR083W, strain WHI5, active compounds read low 0.943 | S. cerevisiae deletion strains, locus YOR106W, strain vam3, active compounds read low 1.01 | S. cerevisiae deletion strains, locus YOR231W, strain MKK1, active compounds read low 0.976 | S. cerevisiae deletion strains, locus YOR265W, strain rbl2, active compounds read low 1 | S. cerevisiae deletion strains, locus YOR270C, strain vph1, active compounds read low 0.976 | S. cerevisiae deletion strains, locus YOR290C, strain snf2, active compounds read low 0.978 | S. cerevisiae deletion strains, locus YPL051W, strain arl3, active compounds read low 0.998 | S. cerevisiae deletion strains, locus YPL078C, strain atp4, active compounds read low 0.991 | S. cerevisiae deletion strains, locus YPL106C, strain sse1, active compounds read low 0.963 | S. cerevisiae deletion strains, locus YPL240C, strain hsp82, active compounds read low 1 | S. cerevisiae deletion strains, locus YPL256C, strain CLN2, active compounds read low 0.952

CCOC(=O)C(=CNNS(=O)(=O)c1cc(C(F)(F)F)cc(C(F)(F)F)c1)C(=O)OCC
inactive: [1] 1.01 | [5] 0.997 | [6] 0.979 | [7] 0.929 | S. cerevisiae deletion strains, locus YDL134C, strain PPH21, active compounds read low 1 | [8] 1 | [9] 1.01 | [2] 0.967 | [4] 1 | [10] 0.96 | [11] 0.973 | [12] 0.992 | [13] 0.931 | [14] 0.954 | [15] 1.03 | [16] 0.968 | [17] 0.988 | [18] 0.989 | [19] 1.04 | [3] 0.945 | [20] 1 | [21] 0.993 | [22] 1 | [23] 1.03 | [24] 1.02 | [25] 0.964

O=S(=O)(NCCc1ccncc1)c1cc(C(F)(F)F)cc(C(F)(F)F)c1
inactive: [1] 1 | [5] 0.988 | [6] 0.963 | [7] 0.966 | [8] 0.913 | [9] 1 | [2] 0.987 | [4] 1.01 | [10] 1.07 | S. cerevisiae deletion strains, locus YJL187C, strain SWE1, active compounds read low 1.01 | [11] 0.964 | S. cerevisiae deletion strains, locus YJR075W, strain HOC1, active compounds read low 1.02 | [12] 1.01 | [13] 0.976 | [14] 1 | [15] 1.05 | [16] 1.03 | [17] 1.02 | [18] 0.993 | [19] 1.01 | [3] 0.989 | S. cerevisiae deletion strains, locus YNL153C, strain GIM3, active compounds read low 0.994 | [20] 0.986 | [21] 1 | [22] 1.03 | S. cerevisiae deletion strains, locus YOL006C, strain TOP1, active compounds read low 0.976 | [23] 1.02 | [24] 0.98 | [25] 0.942 | S. cerevisiae strains, strain wild type, active compounds read low 0.979
